# Reference: PubChem BioAssay AID1347165 (National Center for Advancing Translational Sciences (NCATS), 2019)
# Screen size: about 220,000 compounds; about 5,700 (2.6%) were called active. Entries that show only a call come without a potency. Another 18% or so got no clear call; they are omitted. The sample holds actives, similar compounds and a random draw of the others, so the mix is not that of the screen. The call rests on the fitted dose curve; in most records, active means well fitted inhibition curve with a large enough effect; inconclusive means small, poorly fitted or top-dose-only effect; inactive means no such curve, though single readings can be large or run the other way.
# Biological target: Lysine-specific demethylase 5B (Homo sapiens) (UniProt Q9UGL1)
# Assay: Primary screen for KDM5B Histone Demethylases FDH-coupled qHTS; further: nearly all actives have a fitted effect of over 70% in size
# Conditions: FDH-coupled NADH fluorescence (FDH is formaldehyde dehydrogenase); series mostly up to 57.7 µM
# From the text: Assay Submitter (PI): Qin Yan, Ph.D. (Yale University) and Xiaodong Cheng, Ph.D. (MD Anderson) This project was funded as part of the NCI NEXT Program and Chemical Biology Consortium (CBC) The histone demethylases, KDM5A and KDM5B catalyze the demethylation of lysine 4 on histone H3 (H3K4me3/2). They are overexpressed in a variety of cancers and have been implicated in cancer cell growth, metastasis, drug resistance, and tumor growth. KDM5A is amplified and overexpressed in breast and gastric cancer; and is translocated in leukemia. While KDM5B is highly expressed in human mammary tumors and breast cancer cell lines, but not in normal adult breast tissue. Moreover, knockdown of KDM5B leads to upregulation of tumor suppressor genes, including BRCA1. The goal of this project is to employ qHTS to identify selective small molecule inhibitors of KDM5A/B demethylase activity to better understand the role of KDM5 in cancer and to develop novel therapies. We employed an FDH-coupled assay previously reported by Sakurai et al. to monitor in vitro KDM5 demethylase activity. Compounds showing dose response inhibition are re-acquired, validated, and tested for non-specific interference with the formaldehyde dehydrogenase (FDH) counterscreen. True inhibitors are validated using an AlphaLisa secondary screen, which employs an H3K4(me2-1)-specific antibody to monitor demethylation of a biotin-tagged H3K4(me3) peptide substrate. Inhibitors are profiled against KDM4A and KDM6A AlphaLisa counterscreens to determine level of demethylase specificity; and against the TruHits counterscreen to eliminate non-specific inhibitory activity on the AlphaLISA detection method. Selective inhibitors identified from the primary and secondary screening are tested in cells using immunofluorescence to monitor global H3K4 tri-methylation as a measure of KDM5A/B inhibition. Early Translation Branch (ETB) National Center for Advancing Translational Sciences (NCATS), Rockville, MD National Institute of Health (NIH), Bethesda, Maryland [1] Sakurai, M et al. A miniaturized screen for inhibitors of Jumonji histone demethylases. Mol Biosyst. 2010 Feb;6(2):357-64. doi: 10.1039/b912993f. Epub 2009 Oct 8.
# Materials: 1536-well Black, solid bottom, medium binding assay plate is purchased from Greiner Bio-one. The enzymes (KDM5B) and substrate (H3K4me3/2) are provided by the principal investigators. The buffer for this assay is composed of 50mM HEPES at pH 7.5 with 0.01% Tween-20. FDH coupled Demethylase qHTS protocol: Three microliter enzyme mix (buffer + 200nM KDM5BDeltaAP final concentration) is dispensed into the assay plate using the BioRAPTR Flying Reagent Dispenser (FRD; […]). Compound (at various final concentration) and control solution is pin transferred to the assay plate using the Kalypsys 1536-pin tool apparatus. The assay plate is incubated for 10 min at room temperature followed by addition of 1uL substrate mix (buffer + 100uM ascorbic acid, 50uM ferrous ammonium sulfate, 12.5uM H3K4Me3, 25uM a-ketoglutarate, 0.25 mM NAD+, 0.25 U/mL formaldehyde dehydrogenase using the FRD yielding a total reaction volume of 4 uL. Initial fluorescence (Read1) is detected using the PerkinElmer ViewLux plate reader equipped with 340 nm excitation and 450 nm emission filters. The final fluorescence (Read2) signal is obtained after 30 min of room temperature incubation. Delta RFU is calculated (Read2 - Read1) and is used to generated dose response curves.
# Potency means the concentration at half of the fitted maximal effect.
# Lysine-specific demethylase 5B (Homo sapiens), sequence (Q9UGL1 whole entry, looked up): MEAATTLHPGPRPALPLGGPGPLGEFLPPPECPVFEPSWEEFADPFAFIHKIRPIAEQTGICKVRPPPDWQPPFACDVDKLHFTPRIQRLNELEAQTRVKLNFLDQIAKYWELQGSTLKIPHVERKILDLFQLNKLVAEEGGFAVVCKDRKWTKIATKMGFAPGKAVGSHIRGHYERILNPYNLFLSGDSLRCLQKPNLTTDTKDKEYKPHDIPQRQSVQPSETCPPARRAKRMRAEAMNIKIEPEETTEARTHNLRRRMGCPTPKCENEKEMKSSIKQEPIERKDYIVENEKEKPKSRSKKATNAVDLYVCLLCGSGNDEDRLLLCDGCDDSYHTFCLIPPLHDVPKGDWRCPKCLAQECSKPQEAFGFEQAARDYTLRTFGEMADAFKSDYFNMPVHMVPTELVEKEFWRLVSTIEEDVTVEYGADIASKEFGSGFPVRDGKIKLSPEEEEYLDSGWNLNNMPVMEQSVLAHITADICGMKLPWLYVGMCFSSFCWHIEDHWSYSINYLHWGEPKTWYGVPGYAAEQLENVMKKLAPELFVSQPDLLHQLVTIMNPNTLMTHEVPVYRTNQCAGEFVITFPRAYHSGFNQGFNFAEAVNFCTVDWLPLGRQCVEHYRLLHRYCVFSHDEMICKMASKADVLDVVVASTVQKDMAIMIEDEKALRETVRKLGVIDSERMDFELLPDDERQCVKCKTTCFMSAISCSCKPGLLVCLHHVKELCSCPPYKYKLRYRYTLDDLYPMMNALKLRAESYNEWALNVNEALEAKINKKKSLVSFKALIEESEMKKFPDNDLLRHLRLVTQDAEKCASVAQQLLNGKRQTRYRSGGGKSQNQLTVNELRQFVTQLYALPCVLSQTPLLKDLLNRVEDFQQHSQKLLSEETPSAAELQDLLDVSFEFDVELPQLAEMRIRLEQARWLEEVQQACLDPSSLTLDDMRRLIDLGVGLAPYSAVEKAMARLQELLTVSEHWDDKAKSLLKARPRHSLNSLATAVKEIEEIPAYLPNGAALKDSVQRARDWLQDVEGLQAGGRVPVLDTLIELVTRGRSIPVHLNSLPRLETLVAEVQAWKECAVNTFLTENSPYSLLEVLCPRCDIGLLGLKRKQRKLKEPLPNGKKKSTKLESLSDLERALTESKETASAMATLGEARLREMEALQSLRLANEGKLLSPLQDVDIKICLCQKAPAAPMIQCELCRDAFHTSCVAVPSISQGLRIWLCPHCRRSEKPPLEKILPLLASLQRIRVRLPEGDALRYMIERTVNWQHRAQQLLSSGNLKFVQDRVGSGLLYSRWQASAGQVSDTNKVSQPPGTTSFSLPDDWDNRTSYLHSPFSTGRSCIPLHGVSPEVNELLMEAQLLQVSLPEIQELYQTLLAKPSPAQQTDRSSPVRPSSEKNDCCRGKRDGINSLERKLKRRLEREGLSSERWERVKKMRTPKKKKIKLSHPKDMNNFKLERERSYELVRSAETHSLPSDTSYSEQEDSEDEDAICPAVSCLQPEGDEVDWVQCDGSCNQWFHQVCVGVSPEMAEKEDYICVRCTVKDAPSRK
row,Structure (SMILES),Potency
1,O=C(NCc1nnc2cc(-c3nc(C4CC4)no3)ccn12)c1ccc(F)cc1Cl,28.2 µM (active)
2,Clc1ccc2[nH]c3c(c2c1)CCCC3,inactive
3,O=C(Cn1c(=O)c2c(ncn2C2CCCC2)n(Cc2ccccc2)c1=O)NC1CCS(=O)(=O)C1 (stereo not drawn),inactive
4,Cc1ccc(OCCOc2cccc(/C=N/NC(N)=O)c2)cc1,inactive
5,CCOC(=O)N1CCN(Cc2cc(=O)oc3ccc(C)cc23)CC1,inactive
6,COc1cccc(NC(=O)Cn2c(=O)cc(C)c3c(C)nn(-c4cccc(F)c4)c32)c1,inactive
7,CCCn1nc(C(=O)NCc2ccc(OC)cc2)c2ccccc2c1=O,inactive
8,CCOC(=O)c1ccc(NC(=O)CCn2ccn3nc4c(c3c2=O)CCCC4)cc1,inactive
9,COCc1nc2nccc(-c3ccccc3)n2n1,31.6 µM (active)
10,O=C(Cc1ccc(Cl)cc1)N1CCc2c(nc3cc[nH]n3c2=O)C1,31.6 µM (active)
11,O=C(Cn1ccn2nc(-c3ccc(F)cc3)c(CO)c2c1=O)NC1CCCC1,inactive
12,O=C(CSc1ncnc2sc3c(c12)CCCC3)Nc1ccc(F)cc1,inactive
13,OC(c1nc2ccc(F)cc2[nH]1)C(O)c1nc2ccc(F)cc2[nH]1 (stereo not drawn),inactive
14,Cc1ccncc1C(=O)N1CCC(Cn2c(C)cnc2-c2cccnc2)CC1,inactive
15,CC(C)CC(=O)N1CCN(c2nnc3ccccn23)CC1,28.2 µM (active)
16,C=CCn1c(COc2cc(C)c(Cl)c(C)c2)n[nH]c1=S,inactive
17,O=C(CN1CCN(Cc2ccc(Cl)cc2)C1=O)NCc1ccc(F)cc1,inactive
18,O=C(Nc1ccc(Cl)cc1)c1nc2c(o1)CCN(Cc1ccsc1)CC2,31.6 µM (active)
19,Cc1cc(C)n(CCC(=O)N[C@@H]2CN(S(C)(=O)=O)C[C@H]2CN(C)C)n1,inactive
20,COc1ccc(-c2cc3nc4c(c(=O)n3[nH]2)CCN(C(=O)c2ccccc2C)C4)cc1,20 µM (active)
21,CCOC(=O)C1CCN(C(=O)c2ccc(-c3ccc(N4CCCCCC4)nc3)cc2)CC1,15.8 µM (active)
22,CCCNc1ccc2nnc(C)n2n1,inactive

row,Structure (SMILES),Potency
1,NC(=O)c1cccc(-c2ncc3c(n2)OCCN(Cc2ccccc2)C3=O)c1,inactive
2,COc1ccccc1-c1cc(-c2cn[nH]c2)c2cncn2c1,inactive
3,CCS(=O)(=O)N1CCC(NS(=O)(=O)c2ccsc2C(=O)OC)CC1,inactive
4,O=C(c1ccc(C(F)(F)F)cc1)N1CCn2c(nn(-c3cccc(Cl)c3)c2=O)C1,inactive
5,COc1cccc(C(=O)Oc2ccc(C)cc2C(=O)/C=C/c2ccc(F)cc2)c1,inactive
6,O=c1[nH]c(C2CCCN(Cc3ccc(-c4ccsc4)cc3)C2)nc2ccc(F)cc12 (stereo not drawn),79.4 µM (active)
7,CC(C)C(NC(=O)Cc1ccc(N2CCCC2=O)cc1)c1nc2ccccc2[nH]1 (stereo not drawn),inactive
8,Cn1cc(CC(=O)N2CCCc3ncc(C(=O)NCCOc4ccccc4)cc32)c2ccccc21,inactive
9,CCc1ccc(CNC(=O)C2CCN(c3nn4cc(-c5ccc(F)cc5)nc4s3)CC2)cc1,inactive
10,O=C(c1ccccc1)c1ccc(C2CC2)cc1,inactive
11,CC(=O)c1c(SCC(=O)Nc2ccc(F)cc2F)nc(=O)[nH]c1C,inactive
12,CC(=O)NCC1Cn2cccc2CN1Cc1ccccc1 (stereo not drawn),28.2 µM (active)
13,CCCC(=O)Nc1ccc2c(c1)nc(CCNC(=O)c1ccco1)n2C,inactive
14,COc1ccc(CNC(=O)c2cc3n(n2)CC(c2ccc4c(c2)OCO4)OC3)c(OC)c1 (stereo not drawn),31.6 µM (active)
15,CN(CC1CCN(CCc2cccc(F)c2)CC1)C(=O)c1cn2cccnc2n1,28.2 µM (active)
16,CCOc1c(OC)cccc1-c1nc2ccc(-c3ccc(OC)c(OC)c3OC)cc2o1,12.6 µM (active)
17,CC(C)c1nnc(NC(=O)c2cc(Cl)c3c(c2)OCCO3)s1,inactive
18,O=C(/C=C/c1ccc(-c2cc(Cl)ccc2Cl)o1)c1ccc(F)cc1,inactive
19,Cc1occc1-c1nnc(SCC(=O)c2cc(C)n(C3CC3)c2C)n1C,inactive
20,Cc1oc2ccn(Cc3ccccc3F)c(=O)c2c1C(=O)NCCCN1CCCCC1C (stereo not drawn),inactive
21,COCC(=O)N[C@H]1C[C@H]2C(=O)Nc3ccc(/C=C/c4ccc(OC)cc4)cc3C(=O)N2C1,28.2 µM (active)
22,O=S(=O)(c1cccs1)N1CCn2cccc2C1c1ccccc1F (stereo not drawn),inactive

row,Structure (SMILES),Potency
1,Cc1ccc(CNC(=O)Cn2c(=O)ccc3cc(S(=O)(=O)N4CCC(C)CC4)ccc32)o1,inactive
2,Cc1cccc(C(=O)N2CCCC(C(=O)N3CCN(c4ccccn4)CC3)CCNC(=O)CC2)c1 (stereo not drawn),15.8 µM (active)
3,FC(F)(F)c1ccc(CCNC(=S)NC2CC2)cc1,inactive
4,C=CCN(C)C(=O)[C@@H](C)C1CC[C@@]2(C)Cc3sc(Nc4c(Cl)cccc4Cl)nc3[C@@H](C)[C@@H]2[C@H]1O (stereo partly drawn),inactive
5,CC(C)C(=O)Nc1ccc2oc(-c3cccc(Cl)c3)nc2c1,inactive
6,Cc1ccc(CCC(=O)NCc2cccnc2)cc1,inactive
7,O=C(/C=C/c1ccc(F)cc1)NNC(=O)c1ccc(NC(=O)C2CCCCC2)cc1,inactive
8,CCOc1ccc(CC(=O)N2CCC(Cc3nc(-c4cnccn4)no3)CC2)cc1,inactive
9,CC(C)CCNC(=O)NC(=O)CSc1nnc(-c2ccccc2)c(-c2ccccc2)n1,inactive
10,C=CCN1CCN(C(=O)C2CCCN(C(=O)c3ccccc3)CCC(=O)NCC2)CC1 (stereo not drawn),inactive
11,COc1ccc(-c2cc(C(=O)N3CCN(CC(=O)N4CCOCC4)CC3)c3ccccc3n2)cc1,inactive
12,Cc1cccc(N2CCN(C(=O)c3cnc(N4CCCC4)nc3C)CC2)c1C,inactive
13,OCc1cccc(-c2cc(C3=CCOCC3)c3cncn3c2)c1,31.6 µM (active)
14,COc1ccccc1NC(=O)CSC1=Nc2ccccc2C2=NC(CC(=O)NCc3cccs3)C(=O)N12 (stereo not drawn),inactive
15,Cc1ccc(NC(=O)CN(C)C(=O)c2cc3ccc(F)cc3nc2C)cc1,inactive
16,CCCCCC1CC(COc2ccccc2)OC1=O (stereo not drawn),inactive
17,CC(C)c1ncc(Cl)c(C(=O)O)n1,inactive
18,O=C(CC(NC(=O)c1ccccc1)c1ccccc1)NCc1cccs1 (stereo not drawn),inactive
19,Cc1ccc(C(=O)N2C[C@@H](COc3ccccc3)[C@H](C(N)=O)C2)cc1,inactive
20,O=C(NCC1CC1)c1ccc(F)cc1,inactive
21,CC1(C)CC(=O)C2=C(C1)Nc1nc(N)[nH]c(=O)c1C2c1ccc2c(c1)OCO2 (stereo not drawn),inactive
22,Cc1nc(C)c(C(=O)C2=C(O)C(=O)N(CCN3CCOCC3)C2c2ccc(C(C)(C)C)cc2)s1 (stereo not drawn),inactive

row,Structure (SMILES),Potency
1,O=C(Nc1ccccc1Cc1ccccc1)c1cccc[n+]1[O-],inactive
2,CCc1ccc(C2C(C(=O)Nc3ccccc3)=C(C)Nc3c(C(=O)Nc4ccc(F)cc4)cnn32)cc1 (stereo not drawn),inactive
3,COc1cccc(CC(=O)NCCc2noc(-c3cccnc3)n2)c1,inactive
4,Fc1ccc(-c2cc(NC3CCCC3)nc3[nH]ccc23)nc1,31.6 µM (active)
5,O=C(CCc1cccs1)N(CC1CCOC1)C1CC1 (stereo not drawn),inactive
6,Cc1ccc(-n2nnnc2CNC(=O)c2ccccc2C)cc1C,inactive
7,Cc1cccc(-n2nc(-c3c(C)nc4scc(CC(=O)NCc5ccco5)n4c3=O)cc2C)c1C,31.6 µM (active)
8,Cc1ccc(-c2nc3ccc(C(=O)N4CCC(CC(=O)N5CCCCCC5)CC4)cc3o2)cc1,inactive
9,COCc1cc(=O)n(CC(=O)NCc2ccc(C)cc2)c(N2CCOCC2)n1,inactive
10,COc1cccc(-c2cn3c(n2)N(C(=O)Cc2ccccc2)CCC3)c1,inactive
11,CC(C)c1nc2nccc(-c3ccc4c(c3)OCCCO4)n2n1,22.4 µM (active)
12,O=C(NCCCNC(=O)c1nc2ccccc2c(=O)[nH]1)c1cccnc1,inactive
13,O=C(/C=C/c1ccc(Cl)cc1Cl)Nc1ccc(-c2ccccc2)cc1,inactive
14,CCOC(=O)c1ccc(NC(=O)Cn2c(=O)cc(C)c3c(C)nn(-c4cccc(F)c4)c32)cc1,inactive
15,CCCn1c(NC(=O)CCOc2ccccc2)nc2ccccc21,inactive
16,O=C(O)CSCc1cccnc1,inactive
17,N#C/C(=C\c1ccc(-c2cc(Cl)ccc2Cl)o1)c1nc2ccccc2[nH]1,inactive
18,COCc1noc(-c2ccc(NCCN3CCNC3=O)nc2)n1,inactive
19,O=C1c2cnc(-c3ccc(Cl)cc3)nc2OCCN1Cc1ccccc1,inactive
20,COCCN(C)C[C@H]1C[C@H](CO)CN(C(=O)c2ccc(C(C)C)[nH]c2=O)C1,inactive
21,Cc1nc(-c2cn(C3CCCN(C(=O)c4sccc4C)C3)nn2)no1 (stereo not drawn),inactive
22,O=C(c1cccc(C(F)(F)F)c1)N1CCC2(CC1)CC(O)CCO2 (stereo not drawn),inactive

row,Structure (SMILES),Potency
1,Oc1ccc(-c2nc3ccc(Cl)cn3c2Nc2ccc3c(c2)OCO3)cc1,inactive
2,Cn1cc(CC(=O)N2CCCc3ncc(C(=O)N4CCCC[C@@H]4c4ccccc4)cc32)c2ccccc21,inactive
3,Cc1ccc(-c2noc(-c3cccc(Cl)c3)n2)cc1,inactive
4,COc1ccc(CNC(=O)CN(Cc2ccccc2Cl)C(=O)c2csnn2)cc1,inactive
5,O=C(NC1CCN(c2nc3ncccc3o2)CC1)c1ccc(F)cc1,35.5 µM (active)
6,COc1ccccc1C(=O)N1CCC2(C1)C(=NC1CCCC1)NC(=O)N2c1cccnc1 (stereo not drawn),inactive
7,Cc1ccc(NC(=O)c2ccc(F)cc2Cl)nc1,inactive
8,CCCCc1ccc(C(=O)NCc2cccnc2)cc1,inactive
9,CC(C)(C)c1ccc(N2C(=O)[C@@H]3C[C@@H](NC(=O)[C@@H](O)c4ccccc4)CCN3C2=O)cc1,inactive
10,CC1(C)Cc2c(sc3c2c(=O)n(CCO)c(=O)n3CCc2ccccc2)CO1,inactive
11,CN(C(=O)Cn1nc(Cc2cccnc2)c2ccccc2c1=O)c1ccccc1Cl,inactive
12,CCOc1ccc(NC(=O)CSc2nc3c(c(=O)[nH]2)CN(Cc2ccc(Cl)cc2)CC3)cc1,inactive
13,COC(=O)c1ccc(C(=O)OCc2nc(N)c3ccccc3n2)cc1,inactive
14,COc1ccc(OC)c(NC(=O)Cn2ccc3ccc(Cl)cc32)c1,inactive
15,O=C(CSc1nnc(-c2ccccc2)c2ccccc12)c1ccc2c(c1)OCCCO2,inactive
16,O=C(Nc1ccc2oc(-c3ccc(F)cc3)nc2c1)c1ccc2c(c1)OCCO2,inactive
17,COc1ccccc1-c1cc(C(=O)N(C)C)nc2c1cnn2C,89.1 µM (active)
18,CCCCn1nc(C(=O)NC(CC)CC)c2ccccc2c1=O,inactive
19,N#C/C(=C/c1cccnc1)C(=O)NCCc1ccccc1,inactive
20,COc1ccc(NC(=O)Cc2c(C)c3ccc(O)cc3oc2=O)cc1,inactive
